Reference: the supplement of paper PMC7156485
Where “and” joins values, the source holds several entries; their conditions need not be identical. Identical values can stand only once. ± gives the standard deviation of the averaged measurements.

Tests used:
Settings in all cases: concentration: 10 µM; 24 h
HCC1569 [1] = assay: cell number relative to DMSO (% of DMSO); higher = more cells (less growth inhibition / toxicity)
How it was run: (§1)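 For HCC1569 and TDF cells, compounds at 10 µM were applied for 24 h at 37 °C in triplicate in 384-well plates. Cells were fixed in 3.7% formaldehyde, stained for H1.0 and with DAPI, and imaged at ×10 over six fields per well. The endpoint, H1.0 nuclear intensity or cell number, is shown as percent of the plate control using the median of replicates. Positional effects were smoothed for HCC1569 only.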

TDF [2] = assay: as above
How it was run: as §1

TDF [3] = assay: H1.0 immunofluorescence intensity relative to DMSO (% of DMSO); higher = stronger H1.0 induction, active = 120 or more
How it was run: as §1

HCC1569 [4] = assay: H1.0 immunofluorescence intensity relative to DMSO (% of DMSO); higher = stronger H1.0 induction, active = 140 or more
How it was run: as §1
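Throughout, for H1.0 immunofluorescence intensity relative to DMSO: TDF is a line of transformed human dermal fibroblasts of mesenchymal origin.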
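Throughout, for cell number relative to DMSO: TDF denotes transformed human dermal fibroblasts of mesenchymal origin.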

| Compound | cell number (HCC1569 [1]) | cell number (TDF [2]) | H1.0 immunofluorescence intensity (TDF [3]) | H1.0 immunofluorescence intensity (HCC1569 [4]) |
| --- | --- | --- | --- | --- |
| O=c1cc(N2CCOCC2)oc2c1ccc1ccccc12 [DNA-PK Inhibitor II] | 98.1 | 97.4 | 92.5 (inactive) | 112 (inactive) |
| CN(C)CCC(c1ccc(Cl)cc1)c1ccccn1.O=C(O)C=CC(=O)O (racemic) | 96.1 | 107 | 103 (inactive) | 94.5 (inactive) |
| CCCCCC=CCC=CCC=CCCCCCCC(=O)O [Dihomo-γ-linolenic acid] | 99.6 | 98.6 | 96.3 (inactive) | 97.7 (inactive) |
| CC(=O)O.O=C(NCC1CCCCN1)c1cc(OCC(F)(F)F)ccc1OCC(F)(F)F (configuration not stated) [Flecainide acetate] | 102 ± 3.6 | 101 ± 1.2 | 91.5 (inactive) | 107 (inactive) |
| COc1cc(/C=C/C(=O)NCCn2c(C)cc3ccccc32)cc(OC)c1OC | 103 | 96.6 | 103 (inactive) | 106 (inactive) |
| CC1CC2OC2C=CC=CC(=O)Cc2c(Cl)c(O)cc(O)c2C(=O)O1 (configuration not stated) [Radicicol] | 66.2 | 15.9 | 133 (active) | 121 (inactive) |
| N#CC(=Cc1ccc(O)c(O)c1)C(=O)NCCCNC(=O)C(C#N)=Cc1ccc(O)c(O)c1 [Tyrphostin AG 537] | 101 | 101 | 94 (inactive) | 99.6 (inactive) |
| O=C1Nc2ccc(Br)cc2C1=Cc1cc2c([nH]1)CCCC2 [VEGF Receptor 2 Kinase Inhibitor II] | 94 | 114 | 76.2 (inactive) | 190 (active) |
| O=C(NCCO[N+](=O)[O-])c1cccnc1 [Nicorandil] | 102 | 96.3 | 91.5 (inactive) | 107 (inactive) |
| Cl.O=S(=O)(c1cccc2c(Cl)cccc12)N1CCCNCC1 | 99 and 96.6 | 104 | 103 (inactive) and 93.2 (inactive) | 105 (inactive) and 97.4 (inactive) |
| COC(=O)C(C)(N)Cc1ccc(O)cc1.Cl (racemic) [alpha-Methyl-DL-tyrosine methyl ester hydrochloride] | 101 | 103 | 93 (inactive) | 94.3 (inactive) |
| CC(C)(C=O)Cc1cc(C(C)(C)C)c(O)c(C(C)(C)C)c1 | 109 | 106 | 92 (inactive) | 97.1 (inactive) |
| COC1CC2CCC(C)C(O)(O2)C(=O)C(=O)N2CCCCC2C(=O)OC(C(C)CC2CCC(O)C(OC)C2)CC(=O)C(C)C=C(C)C(O)C(OC)C(=O)C(C)CC(C)C=CC=CC=C1C (configuration not stated) [Rapamycin] | 96.2 ± 5.5 | 92.4 ± 8.9 | 86.7 (inactive) | 108 (inactive) |
| N#Cc1ccc2c(c1)CCN(CCC1CCC(NC(=O)c3ccnc4ccccc34)CC1)C2 (configuration not stated) | – | – | 90.6 (inactive) | 158 (active) |
| CN1CCN(C2Cc3ccccc3Sc3ccc(Cl)cc32)CC1.O=C(O)C=CC(=O)O (configuration not stated) [Clorotepine maleate] | 98.5 | 102 | 106 (inactive) | 118 (inactive) |
| CCN(CC)CCCC(C)Nc1c2ccc(Cl)cc2nc2ccc(OC)cc12.Cl.Cl (configuration not stated) [Quinacrine dihydrochloride] | 67.6 | 4.99 | – | 133 (inactive) |
| CCN(CC)CCCC(C)Nc1cc(/C=C/c2ccccc2Cl)nc2cc(Cl)ccc12 (configuration not stated) | 6.31 | 1.01 | – | 102 (inactive) |
| Cc1cc(Nc2ccc(NC(=O)c3ccc(Nc4ccnc5ccccc45)cc3)cc2)nc(N)n1 | 13.5 | 0.96 | – | 83.8 (inactive) |
| CC(Cc1ccccc1)Nc1ncnc2c1ncn2C1OC(CO)C(O)C1O (stereo not drawn) [R(-)-N6-(2-Phenylisopropyl)adenosine] | 107 | 96.5 | 93.6 (inactive) | 102 (inactive) |
| C=CC(=O)N1C/C(=C\c2ccc([N+](=O)[O-])cc2)C(=O)/C(=C/c2ccc([N+](=O)[O-])cc2)C1 [1-acryloyl-3,5-bis((E)-4-nitrobenzylidene)piperidin-4-one] | 17.5 | 0.39 | – | 145 (active) |
| NC(=O)Nc1cc(-c2cccc(F)c2)sc1C(=O)NC1CCCNC1 (configuration not stated) | 19.9 | 1.8 | – | 60.3 (inactive) |
| CC(C(=O)O)c1cccc(C(=O)c2ccccc2)c1 (configuration not stated) [Ketoprofen] | – | – | 88.8 (inactive) | 101 (inactive) |
| CC1(C)C(C(=O)O)N2C(=O)CC2S1(=O)=O (configuration not stated) [Sulbactam] | – | – | 95.9 (inactive) | 108 (inactive) |
| c1cc(-c2cnn3cc(-c4ccc(N5CCNCC5)cc4)cnc23)c2cccnc2c1 | 22.7 | 0.96 | – | 100 (inactive) |
| Nc1nc(Nc2ccc(S(N)(=O)=O)cc2)nn1C(=S)Nc1c(F)cccc1F [Cdk1/2 Inhibitor III] | 51.9 | 14.2 | 133 (active) | 128 (inactive) |
| CCc1cc(Cl)c(OC)c(C(=O)NCC2CCCN2CC)c1O.Cl (stereo not drawn) [S-(-)-Eticlopride hydrochloride] | 102 | 110 | 103 (inactive) | 97.8 (inactive) |
| C[n+]1cc2c3c(ccc2c2ccc4cc5c(cc4c21)OCO5)OCO3.[Cl-] [Sanguinarine chloride] | 15.1 | 0.53 | – | 178 (active) |

| Compound | cell number (HCC1569 [1]) | cell number (TDF [2]) | H1.0 immunofluorescence intensity (TDF [3]) | H1.0 immunofluorescence intensity (HCC1569 [4]) |
| --- | --- | --- | --- | --- |
| O=C(NC1=CNNC1=C1N=c2ccc(CN3CCOCC3)cc2=N1)NC1CC1 | 23.5 | 2.95 | – | 58.9 (inactive) |
| O=C(c1ccc(Nc2nccc(-c3cc4ccccc4s3)n2)cc1)N1CCC(N2CCCC2)CC1 | 61.6 | 3.45 | – | 174 (active) |
| Nc1nc(N)c2nc(-c3ccccc3)c(N)nc2n1 [Triamterene] | 98.6 | 112 | 85.8 (inactive) | 102 (inactive) |
| Cc1c(C(=O)NN2CCCCC2)nn(-c2ccc(Cl)cc2Cl)c1-c1ccc(I)cc1 | – | – | 92 (inactive) | 96.5 (inactive) |
| CC(=O)C1(O)Cc2c(O)c3c(c(O)c2C(OC2CC(N)C(O)C(C)O2)C1)C(=O)c1ccccc1C3=O (configuration not stated) [Idarubicin] | 49.1 ± 12 | 5.14 ± 3 | – | 584 (active) |
| C[C@H](C(=O)O)c1cccc(C(=O)c2ccccc2)c1 [(S)-(+)-Ketoprofen] | – | – | 99 (inactive) | 100 (inactive) |
| CCC(C)(C)C(=O)OC1CC(C)C=C2C=CC(C)C(CCC3CC(O)CC(=O)O3)C21 (configuration not stated) [Simvastatin] | – | – | 120 (inactive) | 106 (inactive) |
| CCN(CC)CCNC(=O)c1c(C)[nH]c(C=C2C(=O)Nc3ccc(Cl)cc32)c1C | 22.9 | 1.9 | – | 213 (active) |
| O=S(=O)(NCc1cccc2ccccc12)c1cc(Cl)c(Oc2cccc(N3CCNCC3)c2)s1 | 8.55 | 0.28 | – | 122 (inactive) |
| CCOC(=O)N1CCC(=C2c3ccc(Cl)cc3CCc3cccnc32)CC1 [Loratadine] | – | – | 98.3 (inactive) | 103 (inactive) |
| COc1ccc(CCN(C)CCCC(C#N)(c2ccc(OC)c(OC)c2)C(C)C)cc1OC.Cl (racemic) | – | – | 99.2 (inactive) | 95.5 (inactive) |
| S=C([S-])N1CCCC1.[NH4+] [Ammonium pyrrolidinedithiocarbamate] | 87.9 | 1.9 | – | 126 (inactive) |
| CCCCCCCCCCCCCCCCCCOCC(COP(=O)([O-])OCC[N+](C)(C)C)OC (configuration not stated) | 51.3 and 99.9 | – | 225 (active) and 85.1 (inactive) | 162 (active) and 103 (inactive) |
| COS(=O)(=O)[O-].C[n+]1c2ccccc2nc2ccccc21 [5-methylphenazin-5-ium methyl sulfate] | 28.1 | 4.9 | – | 688 (active) |
| COc1ccc(CCN(C)CCCC(C#N)(c2ccc(OC)c(OC)c2)C(C)C)cc1OC (configuration not stated) [Verapamil] | – | – | 90.6 (inactive) | 98.6 (inactive) |
| O=C(O)C1=CC(O)C(O)C(O)C1 (configuration not stated) [Shikimic acid] | – | – | 97.5 (inactive) | 100 (inactive) |
| Cc1ccccc1N(C)C(=O)c1ccc(S(=O)c2nccs2)c([N+](=O)[O-])c1 (configuration not stated) | 9.73 | 4.15 | – | 131 (inactive) |
| O=C1c2ccccc2-c2nc3nnnn3nc21 [PDK1/Akt/Flt Dual Pathway Inhibitor] | 41.8 | 3.4 | – | 56.9 (inactive) |
| CCC=CCC=CCC=CCC=CCC=CCCC(=O)OC(COCCCCCCCCCCCCCCCC)COP(=O)([O-])OCC[N+](C)(C)C (configuration not stated) | 105 | 107 | 94.3 (inactive) | 99.4 (inactive) |
| Cc1ccc([N+](=O)[O-])cc1S(=O)(=O)N(C)N=Cc1cnc2ccc(Br)cn12.Cl.O.O [PI 3-Ka Inhibitor VIII] | 45.7 | 4.97 | – | 125 (inactive) |
| Cc1[nH]nc2ccc(-c3cncc(OCC(N)Cc4ccccc4)c3)cc12 (configuration not stated) | 58.8 | 2.19 | – | 92 (inactive) |
| Nc1ncnc2c1nc(N)n2[C@@H]1O[C@H](CO)[C@@H](O)[C@H]1O | 25.5 | 2.02 | – | 76.3 (inactive) |
| CN(C)CCCN1c2ccccc2Sc2ccc(C(F)(F)F)cc21.Cl [Triflupromazine hydrochloride] | – | – | 110 (inactive) | 113 (inactive) |
| COC12C(COC(N)=O)C3=C(C(=O)C(C)=C(N)C3=O)N1CC1NC12 (configuration not stated) [Mitomycin C] | 73.2 ± 6 | 47.6 ± 1.8 | 105 (inactive) | 96.2 (inactive) |
| COc1ccc(Cn2cc(C(=O)O)c(=O)c3ccccc32)cc1 | – | – | 98.8 (inactive) | 116 (inactive) |
| Clc1ccc(N/N=C(\c2ccccc2)c2ccccn2)nc1 | 73.1 | 1.54 | – | 111 (inactive) |
